# Rows were chosen to be rich in hits. Some 19% of all compounds tested hit in one or more screens of this group.
# uPA generation: cell surface uPA generation inhibition; Potency, µM (highest dose often 38.3 µM), actives largely listed as inhibitors; hit rate 0.31% among 330,000; AID 540303; cell surface uPA generation assay, qHTS; active means well fitted inhibition curve with a large enough effect; inconclusive means small, poorly fitted or top-dose-only effect; inactive means no such curve, though single readings can be large or run the other way; tested in mouse RAW 264.7 cells; further: nearly all actives have a fitted effect of over 55% in size
# TDP1 cell CPT: growth inhibition of DT40 Tdp1-/-;hTDP1 cells with camptothecin (screen for TDP1 inhibitors); Potency, µM (titrated, usually from 46.2 µM), most hits filed as inhibitors; hit rate 12% among 420,000; chicken DT40 Tdp1-/-;hTDP1 cells + 20 nM CPT, ATP luminescence, 48 h; further: nearly all actives have a fitted effect of over 55% in size
#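 Cell growth measured by CellTiter-Glo luminescence after a minimum 48 h, 37 C compound exposure with 20 nM CPT in Tdp1-knockout DT40 cells stably expressing hTDP1, seeded 400/well; qHTS titration format.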
# IL1B secr inh: inflammasome signaling inhibition, IL-1 beta readout. THP-1 LPS/ATP IL-1B secretion, AlphaLISA, 16 h; active compounds read low. activity change, % at 57.5 µM. hit rate 4.7% among 360,000. AID 743279; in the data active means activity change below about -50%; inconclusive means mostly about -30% to -49%
#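 Secreted IL-1B measured by AlphaLISA bead assay after 16 h compound exposure of THP-1 cells; compounds (final up to 57.5 uM) added 1 h before LPS (250 ng/mL) and ATP (1.25 mM) stimulation; lower signal means less secretion.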
# HT1080-NT tox: kills 2HG-producing HT-1080-NT fibrosarcoma cells. Potency, µM (series often up to 46.1 µM), actives largely listed as cytotoxic. HT-1080-NT fibrosarcoma viability, CellTiter-Glo ATP luminescence, 48 h. AID 686970. hit rate 1.6% among 360,000;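 further: NT is the 2HG producing partner of a matched IDH1 knockdown line; nearly all actives have a fitted effect of over 55% in size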
#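 HT-1080-NT; 750 cells/well; 5% FBS RPMI; 48 h compound, 37 degrees C; CellTiter-Glo luminescence; curve fitting and curve-class assignment.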
# HT1080 IDH1KD tx: toxicity to HT-1080 IDH1 knockdown cells (counter line). AID 686971. Potency, µM (titrated, usually from 46.1 µM), most hits filed as cytotoxic. hit rate 2% among 360,000. HT-1080 IDH1 knockdown viability, ATP luminescence, 48 h
#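 Knockdown cells (IDH1KD HT-1080) received compounds 2 h after plating at 750 cells/well and were kept 48 h at 37 °C in 5% FBS RPMI. A CellTiter-Glo luminescence read gave % activity for curve fitting.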
# DT40 TDP1 no CPT: qHTS for Inhibitors of human tyrosyl-DNA phosphodiesterase 1 (TDP1): qHTS in cells in absence of CPT | DT40 Tdp1-/- hTDP1 cells, no CPT, ATP luminescence, 48 h | Potency, µM (top dose mostly 46.2 µM), usual class: inhibitors | hit rate 15% among 420,000; further: nearly all actives have a fitted effect of over 55% in size
#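 Growth of hTDP1-complemented DT40 Tdp1-knockout cells is measured by ATP luminescence after at least 48 hr compound exposure at 37 °C, with DMSO substituting for the 20 nM CPT used in the parallel screen.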
# Numbers stand for hits; n = inactive; u = inconclusive; x = no result shown; [ ] = remark or other dose. Unless noted, the call rests on the fitted dose curve; in most records, active means well fitted curve in the direction sought with a large enough effect; inconclusive means small, poorly fitted or top-dose-only effect, or another doubt; inactive means no such curve, though single readings can be large; an effect the other way counts as inactive or inconclusive.
SMILES,uPA generation,TDP1 cell CPT,IL1B secr inh,HT1080-NT tox,HT1080 IDH1KD tx,DT40 TDP1 no CPT
O=C(NCCN1Cc2ccccc2OC(c2ccccc2F)C1)c1ccco1 (configuration not stated),x,n[9.04 µM],x,x,x,u
O=C(NCc1ccco1)C1CC(c2ccc(C(F)(F)F)cc2)=NO1 (configuration not stated),u,13µM,n,u,u,11.6µM
Cc1ccc(C(=O)NCCc2ccc(F)cc2)s1,n,u,n,n,n,u
CCOc1cccc2sc(NC(=O)CC)nc12,n,n,n,n,u,n
Cc1ccc(OCCn2c(-c3ccc(Cl)cc3)nc3ccccc3c2=O)c(C)c1,x,n,x,x,x,n
c1cnc(Sc2ccc3nnnn3n2)nc1,n,n,n,n,n,n
O=C(NC1CCCC1)C(c1ccncc1)N(Cc1ccccc1)C(=O)Cc1cccs1 (configuration not stated),n,n,n,n,n,n
CN(C)S(=O)(=O)c1ccc(Cl)c(NC(=O)CSc2nc3ccccc3c(=O)n2CCCN2CCOCC2)c1,n,u,n,n,n,26µM
O=C(Cn1nnc(-c2cccc(C(F)(F)F)c2)n1)NCc1ccc(F)cc1,x,n,x,x,x,n
O=C(Nc1nc2cc3c(cc2s1)OCO3)C1=COCCO1,2µM,8.2µM,n,13µM,18µM,13µM
CCn1cc(C(=O)N2CCc3ccccc32)c(=O)c2cc(S(=O)(=O)N3CCCC3)ccc21,n,n,n,n,n,n
Cc1csc(N/N=C/c2ccccn2)n1,n,0.58µM,-100,u,u,0.46µM
O=S(=O)(c1cccc(C(F)(F)F)c1)n1c(/C=C/c2ccccc2)nc2ccccc21,x,8.2µM,x,x,x,10µM
O=C(CNC(=O)c1ccc(Br)cc1)c1ccccc1,n,n,-65,n,n,n
COc1cccc(C2=C(C(C)=O)Sc3nnc(C4CCCCC4)n3N2C(C)=O)c1,x,7.31µM,x,x,x,11.6µM
CCn1cc(C(=O)N2CCN(c3ccc(OC)cc3)CC2)c(=O)c2cc(S(=O)(=O)N(C)C3CCCCC3)ccc21,x,n,x,x,x,n
CCN(CC(=O)NCc1ccc(Cl)cc1)C(=O)CSCC(=O)Nc1cccc(C)c1,n,n,n,n,n,n
COc1ccc(CNC(=O)Cn2c(=O)cc(-c3ccccc3)c3c(C)nn(C)c32)cc1,x,n,x,x,x,n
COc1ccc(/C=C/C(=O)N2CCc3c(cnc(C)c3CNS(=O)(=O)c3cccs3)C2)cc1,x,n[9.04 µM],x,x,x,u
CCCCOC(=O)Nc1ccc(C(C)C)cc1,n,n,-60,n,n,n
O=C(c1ccccc1)N1c2nc(-c3ccco3)nn2C2(CCCCC2)[C@@H]2CCCC[C@@H]21,x,n,x,x,x,n
O=C(CCCSc1nnc(SCCCC(=O)c2ccc(F)cc2)s1)c1ccc(F)cc1,n,18.4µM,-80.6,n,n,u
C=CCSc1nnc(-c2cc3c(-c4ccccc4)nn(C)c3s2)n1C,n,u,-62,n,n,u
COC(=O)C1=C(C(=O)OC)[C@]2([C@H]3CC=CCN[C@@H](Cc4ccccc4)C(=O)N3Cc3ccccc3)C=C[C@H]1O2,u,18.4µM,n,n,n,14.6µM
CCC(CC)NC(=O)c1cc2c(C)nn(Cc3ccccc3Cl)c2s1,n,23µM,n,n,u,u
SMILES,uPA generation,TDP1 cell CPT,IL1B secr inh,HT1080-NT tox,HT1080 IDH1KD tx,DT40 TDP1 no CPT
CC1CCc2sc(C(=O)OCC(=O)NCc3ccccc3)cc2C1 (configuration not stated),n,21µM,n,u,u,18µM
Cc1ccc2oc3c(c(=O)c2c1)C(c1cccc(Br)c1)N(Cc1ccco1)C3=O (configuration not stated),n,u,n,n,n,21µM
Cn1cnc(C(=O)NCc2ccc(CNC(=O)OC(C)(C)C)cc2)c1C(=O)NCc1ccc(CNC(=O)OC(C)(C)C)cc1,n,21µM,n,n,n,u
NC(c1csc(Nc2ncccn2)n1)C1CCCCC1 (configuration not stated),x,u,u,n,n,u
CCN(CC)c1ccc(/C=C/c2cc(Cl)nc3ccccc23)cc1,x,u,x,x,x,16µM
CCN1c2ccccc2-c2nc3ccccc3n2C1c1ccco1 (configuration not stated),n,20.6µM,n,n,n,16.4µM
CCOc1cc(CN2CCN(C(=O)c3cccc4ccccc34)CC2)ccc1OC,n,u,n,n,n,n
Cc1cc(=O)n(C(C)C(=O)NCc2ccccc2Cl)c2c1c(C)nn2-c1ccccc1 (configuration not stated),x,n,x,x,x,n
COc1ccccc1/C=N/Nc1cc(N(C)C)nc(N(C)C)n1,n,n,-153,u,u,u
Nc1ccc(Br)c2c1C(=O)c1ccccc1C2=O,n,n,n,u,u,u
COc1ccc(OC)c(S(=O)(=O)N2Cc3ccccc3CC2C(=O)O)c1 (configuration not stated),x,n,n,n,n,n
NC(=O)[C@H]1CC2(CC(c3cccc(NC(=O)COc4ccc(Cl)cc4)c3)=NO2)CN1C(=O)c1ccc(Cl)cc1 (some centres not stated),u,18.4µM,u,u,u,u
CCOC(=O)CCC(NC(=O)c1cncc(O)c1)C(=O)OCC (configuration not stated),n,n,n,n,n,n
Cc1ccc(C(=O)N(Cc2ccc(N(C)C)cc2)Cc2ccco2)cc1,x,u,x,x,x,21µM
COc1cc(OC)nc(Nc2nc(C(N)c3ccccc3)cs2)n1 (configuration not stated),x,u,-56.2,n,n,u
Nc1nc(=O)n(C2CC(O)C(CO)O2)cc1F (configuration not stated),n,u,n,n,5.17µM,u
CC(C)Oc1ccc(CNC(=O)c2ccc3nc(SCc4ccc(F)cc4)n(C)c3c2)cc1,x,n,x,x,x,u
CC(=O)Oc1oc(-c2ccccc2)nc1/C=N/c1ccccn1,n,16µM,-101,n,n,21µM
COc1ccccc1CCc1nc2ccccc2n1C1CCN(C(=O)c2cc(C)nn2C)CC1,x,n[9.04 µM],x,x,x,n
CC(C)CC(=O)N(Cc1ccccc1)S(=O)(=O)c1ccc2c(c1)oc(=O)n2C,x,n,x,x,x,u
CCN(CC)CCN(C(=O)CCS(=O)(=O)c1ccccc1)c1nc2cc(C)cc(C)c2s1,n,20.6µM,-101.8,u,u,u
Cc1c(C(=O)NCc2ccccc2Cl)sc2nc3n(c(=O)c12)CCCCC3,x,u,x,x,x,26µM
